High-throughput results (PubChem BioAssay)
D1 PAM: potentiators of human D1 dopamine receptor | HEK293 TREx D1 cells, calcium flux, dopamine EC20 potentiation | potentiation, % at 10 µM | actives 0.036% (n = 360,000); in the data active means potentiation above about 30%; further: 0% is about no effect
D1 ag: agonists of human D1 dopamine receptor | P21728 | HEK293 T-REx D1 cells, calcium flux, agonist mode | activation, % at 2 µM | actives 1% (n = 360,000); further: 0% is about no effect
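Inducible HEK293 T-REx D1 cells, force-coupled to calcium signalling, were plated at 4000 cells/well with tetracycline and held overnight at 30 C. After no-wash calcium dye loading, compound-evoked calcium rise over 180 s flagged agonists.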
D1 antagonist: blocks dopamine activation of the human D1 receptor; P21728; HEK293 TREx D1 cells, calcium flux, dopamine EC80; stronger effect = lower value; activity change, negative = inhibition, % at 10 µM; actives 3.2% (n = 360,000); AID 504652; in the data active means activity change below about -30%; further: on the % scale 0 is the no-effect control and ±100 the full control effect
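Tetracycline-induced HEK293 T-REx cells with force-coupled D1 receptor were loaded with a no-wash calcium dye. Compound was added after a 10 s baseline and read kinetically for 180 s; EC80 dopamine was then added and calcium flux followed another 180 s.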
TRHR enhancer: allosterically enhances the human TRH receptor; P34981; AID 493056; TRHR cells, fluo-8 calcium fluorescence, EC20 TRH enhancement; actives 0.66% (n = 360,000); enhancement, % at 2 µM; in the data active means enhancement above about 30%; further: 0% is about no effect
Target sequence (P34981 whole entry, looked up): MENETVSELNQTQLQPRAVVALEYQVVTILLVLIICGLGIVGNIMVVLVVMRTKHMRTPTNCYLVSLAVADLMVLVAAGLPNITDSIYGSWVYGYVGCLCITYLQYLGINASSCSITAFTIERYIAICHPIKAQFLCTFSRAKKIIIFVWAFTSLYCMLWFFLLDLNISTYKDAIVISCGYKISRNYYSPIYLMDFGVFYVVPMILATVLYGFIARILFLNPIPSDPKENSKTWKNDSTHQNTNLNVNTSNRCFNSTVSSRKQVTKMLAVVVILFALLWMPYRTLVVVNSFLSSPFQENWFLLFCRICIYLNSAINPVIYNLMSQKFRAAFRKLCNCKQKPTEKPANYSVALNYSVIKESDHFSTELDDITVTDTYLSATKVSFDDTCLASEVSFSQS
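TRHR-expressing cells loaded with fluo-8 calcium dye were read kinetically (ex 480/em 530) during compound addition, then stimulated with an EC20 of TRH (10 nM final). Enhancement of the Gq-mediated intracellular calcium response was scored.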
TRHR agonist: agonists of human TRH receptor; P34981; TRHR cells, calcium flux fluo-8, FDSS agonist mode; activation, % at 2 µM; actives 0.18% (n = 360,000); further: 0% is about no effect
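Steps: seed TRHR cells overnight; add fluo-8 no-wash Ca dye, RT 30 min–1.5 h; record 10 s baseline; pin-transfer compounds; monitor fluorescence 1 cycle/s for the agonist window. Calcium increases flag candidate agonists.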
The depositor's hits bear a star; ! = not confirmed by another sample. This is a sample that favours compounds with a hit; in the whole collection about 4.7% have one here. Unless noted, no stated cut-off is given here; in the data, active means activation above about 30%; inactive means the rest.

`CC(C)NS(=O)(=O)c1ccc(NC(=O)C(C)Oc2ccc(C(=O)c3ccccc3)cc2)cc1` (centres undefined) gave D1 PAM 3, D1 ag 136*, D1 antagonist -16, TRHR enhancer -9 and TRHR agonist 17.
For O=C(COc1ccc(S(=O)(=O)N2CCCC2)cc1)NCc1cccnc1 the results were D1 PAM -4, D1 ag 1, D1 antagonist -8, TRHR enhancer 4 and TRHR agonist 0.
CCc1ccc2oc(-c3cccc(NC(=O)c4ccc(-c5cccc([N+](=O)[O-])c5)o4)c3)nc2c1 was read as D1 PAM -4, D1 ag 1, D1 antagonist 0, TRHR enhancer -7 and TRHR agonist 0.
For CCOC(=O)C(NC(C)=O)C(=O)Nc1ccc(C(C)C)cc1 (centres undefined) the results were D1 PAM -2, D1 ag 2, D1 antagonist -11, TRHR enhancer 39* and TRHR agonist 0.
`O=S(=O)(NCc1ccccc1Cl)c1ccc(-n2cccn2)cc1` gave D1 PAM -3, D1 ag 9, D1 antagonist -31*, TRHR enhancer -5 and TRHR agonist -1.
`Oc1ccc(/C=N/N(c2ccccc2)c2ccccc2)c(O)c1O` gave D1 PAM -4, D1 ag 1, D1 antagonist -9, TRHR enhancer -2 and TRHR agonist 1.
Screening COc1ccc(OC)c(C=Nc2ccccc2-c2nc3ccccc3[nH]2)c1 returned D1 PAM 3, D1 ag -1, D1 antagonist -1, TRHR enhancer -5 and TRHR agonist -1.
Screening CCN(CC(=O)Nc1ccc(NC(C)=O)cc1)C(=O)c1ccc(=O)[nH]c1 returned D1 PAM 0, D1 ag 1, D1 antagonist 9, TRHR enhancer -3 and TRHR agonist 0.
`CCCC(=O)Nc1ccc2c(c1)Cc1ccccc1-2` gave D1 PAM -1, D1 ag 3, D1 antagonist -38*, TRHR enhancer 3 and TRHR agonist 0.
CCOCc1c(C(=O)NCc2ccccc2CN2CCCC2)oc2ccccc12 was read as D1 PAM -6, D1 ag 1, D1 antagonist -30*, TRHR enhancer 10 and TRHR agonist -1.
N#CC(C#N)=C1C=C2C=C(N3CCCCC3)CCC2CC1 (centres undefined) was read as D1 PAM -7, D1 ag 671*, D1 antagonist -29, TRHR enhancer -21 and TRHR agonist 249*.
For CCOc1ccc(S(=O)(=O)Nc2ccc(OC)c(Cl)c2)c2cccnc12 the results were D1 PAM 2, D1 ag 0, D1 antagonist 14, TRHR enhancer 9 and TRHR agonist -1.
O=C(c1ccc(S(=O)(=O)c2ccccc2Cl)c([N+](=O)[O-])c1)N1CCCCCC1 was read as D1 PAM 2, D1 ag 9, D1 antagonist -20, TRHR enhancer -1 and TRHR agonist 0.
`CCc1ccc2oc(C(=O)Nc3cccc(C(F)(F)F)c3)cc(=O)c2c1` gave D1 PAM 1, D1 ag 3, D1 antagonist -16, TRHR enhancer 45* and TRHR agonist 0.
For O=c1ccc2c(-c3ccccc3)c3ccc(O)cc3oc-2c1 the results were D1 PAM 8, D1 ag 0, D1 antagonist -4, TRHR enhancer 5 and TRHR agonist 0.
Screening Cn1c(N)c(C(=O)N/N=C/c2ccccc2)sc1=S returned D1 PAM -6, D1 ag 4, D1 antagonist -13, TRHR enhancer 36* and TRHR agonist 0.
For CCCCN(C)CCCNC(=O)c1cc(-c2cccnc2)nc2ccccc12 the results were D1 PAM 3, D1 ag 2, D1 antagonist -59*!, TRHR enhancer 10 and TRHR agonist 0.
`CC1CCc2c(sc(NC(=O)c3cc4nc(-c5ccc(Cl)cc5)cc(C(F)(F)F)n4n3)c2C#N)C1` (centres undefined) gave D1 PAM -5, D1 ag 0, D1 antagonist -2, TRHR enhancer -1 and TRHR agonist 1.
Screening O=S(=O)(c1ccc(SCc2ccccc2F)nc1)N1CCCC1 returned D1 ag 13, D1 antagonist -34*, TRHR enhancer -2 and TRHR agonist 1.
CCN1CCN(c2nc3c(C)cccn3c(=O)c2C=C(C#N)C#N)CC1 was read as D1 PAM 2, D1 ag 0, D1 antagonist 4, TRHR enhancer -4 and TRHR agonist 0.
`Cc1cccc(C(=O)NCC(=O)OC(C(=O)Nc2cc(C(F)(F)F)ccc2Cl)c2ccccc2)c1` (centres undefined) gave D1 PAM -6, D1 ag 7, D1 antagonist -30*, TRHR enhancer -7 and TRHR agonist 2.
Screening C=CCOC(=O)C1=C(C)NC(SCC(N)=O)=C(C#N)C1c1cccs1 (centres undefined) returned D1 PAM -4, D1 ag -1, D1 antagonist -45*, TRHR enhancer 0 and TRHR agonist 0.
Screening CC(Sc1nc2ccccc2s1)C(=O)N(C)Cc1ccccc1 (centres undefined) returned D1 PAM -8, D1 ag 0, D1 antagonist 2, TRHR enhancer -1 and TRHR agonist 0.
For O=C(O)c1cccc(N2C(=O)c3cccc4c(Cl)ccc(c34)C2=O)c1 the results were D1 PAM -1, D1 ag 4, D1 antagonist 19, TRHR enhancer -1 and TRHR agonist 3.
For CCCCNc1nc2c(c(=O)n(Cc3ccccc3)c(=O)n2C)n1C the results were D1 PAM 2, D1 ag 0, D1 antagonist 2, TRHR enhancer -5 and TRHR agonist -1.
For CCN(CC)c1ccc(C2=NNC(=O)CC2C)cc1[N+](=O)[O-] (centres undefined) the results were D1 PAM -9, D1 ag 3, D1 antagonist -44*, TRHR enhancer 21 and TRHR agonist -1.
`Cc1cccc(C(=O)NCCc2ccc(S(N)(=O)=O)cc2)c1[N+](=O)[O-]` gave D1 PAM 0, D1 ag 0, D1 antagonist 7, TRHR enhancer 8 and TRHR agonist 0.
For COc1ccc(CCNC(=O)CSc2nnc3ccc(-c4ccccn4)nn23)cc1 the results were D1 PAM -6, D1 ag 1, D1 antagonist 11, TRHR enhancer 0 and TRHR agonist 0.
`COc1ccc(C(=O)OCC(=O)Nc2ccc(Cl)c(C(F)(F)F)c2)c(OC)c1OC` gave D1 PAM -9, D1 ag 5, D1 antagonist -11, TRHR enhancer -6 and TRHR agonist 2.
